# From PubChem BioAssay (NCI)
# Compounds without any hit were thinned out: in the full panel of roughly 83,000, 20% have a hit.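 Interpretation: 100, growth as untreated; towards 0, rising growth inhibition; 0, no net growth; 0 to -100, cell death. Compounds scoring below 10 were considered active.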 Unmarked numbers belong to inactive results. Activity calls are given as the source filed them.
# Columns and labels:
# Experiment in all cases: NCI-60 one-dose screen, 48 h (100 = growth as untreated, 0 = no growth, -100 = all killed)
# Conditions in all cases: 10 µM unless noted
# HCT-15 colon = tested on: HCT-15 colon
# HT29 colon = tested on: HT29 colon
# SNB-75 CNS = tested on: SNB-75 CNS
# SNB-19 CNS = tested on: SNB-19 CNS
# U251 CNS = tested on: U251 CNS
# SK-MEL-5 melanoma = tested on: SK-MEL-5 melanoma
# UACC-62 melanoma = tested on: UACC-62 melanoma
# LOX IMVI melanoma = tested on: LOX IMVI melanoma
# SK-MEL-28 melanoma = tested on: SK-MEL-28 melanoma
# SK-MEL-2 melanoma = tested on: SK-MEL-2 melanoma
# EKVX NSCLC = tested on: EKVX NSCLC
# SN12C renal = tested on: SN12C renal
# UO-31 renal = tested on: UO-31 renal
# TK-10 renal = tested on: TK-10 renal
# ACHN renal = tested on: ACHN renal
# CAKI-1 renal = tested on: CAKI-1 renal
# A498 renal = tested on: A498 renal
# CCRF-CEM leukemia = tested on: CCRF-CEM leukemia
# MOLT-4 leukemia = tested on: MOLT-4 leukemia
# PC-3 prostate = tested on: PC-3 prostate
SMILES,growth (HCT-15 colon),growth (HT29 colon),growth (SNB-75 CNS),growth (SNB-19 CNS),growth (U251 CNS),growth (SK-MEL-5 melanoma),growth (UACC-62 melanoma),growth (LOX IMVI melanoma),growth (SK-MEL-28 melanoma),growth (SK-MEL-2 melanoma),growth (EKVX NSCLC),growth (SN12C renal),growth (UO-31 renal),growth (TK-10 renal),growth (ACHN renal),growth (CAKI-1 renal),growth (A498 renal),growth (CCRF-CEM leukemia),growth (MOLT-4 leukemia),growth (PC-3 prostate) [%]
O=C(CN(C(=O)Cn1c(=O)n2nnnc2c2ccccc21)c1ccccc1C(F)(F)F)Nc1ccc(C(F)(F)F)cc1,102%,110%,91%,95.6%,99.1%,102%,101%,98.9%,108%,105%,101%,100%,81.1%,111%,102%,99.2%,116%,107%,104%,
COc1cc2c(cc1O)CC[C@@H]1[C@@H]2CC[C@]2(C)[C@@H](OCCN(C)C)CC[C@@H]12,34%,3.38% (active),17.8%,52.4%,27.4%,,,52.5%,,25.8%,65.2%,,72.3%,85.1%,57.9%,75.3%,40.3%,,33.9%,45.4
O=C1Nc2ccc(Br)cc2C12Oc1ccccc1C1CC(c3ccc(F)cc3)=NN12 (stereo unspecified),79.9%,93.7%,86%,90.6%,90.9%,93.3%,84.6%,91.9%,105%,98.1%,85.5%,93.3%,65.6%,121%,91%,78.7%,102%,91%,74.8%,
C(=N/Nc1ncc(-c2cc3cc(-c4ccccc4)ccc3o2)s1)/c1cccs1,99.2%,99.6%,100%,99.3%,99.5%,96.8%,90.7%,98.7%,96.1%,99.7%,94.9%,87.6%,84.8%,97.5%,97.9%,103%,32.5%,97.5%,96.5%,
COc1ccc2c(c1)C(=O)/C(=C/c1ccccn1)CC2,68.5%,43.3%,75.8%,76.1%,69.3%,,,44.5%,,81.3%,92.5%,,90%,,54.1%,74.4%,120%,-6.73% (active),21.5%,87.6
Cc1ccc2c(C(C[N+](=O)[O-])c3ccccc3F)c(-c3ccccc3)[nH]c2c1 (stereo unspecified),25.7%,6.14% (active),24.6%,49.1%,25.3%,48.1%,42.4%,36.4%,63%,15.4%,56.3%,54.5%,47.5%,70.6%,48.5%,32.9%,32.5%,28.6%,25.9%,
Cn1c(=O)[nH]c(=O)c2nc(CCC(=O)NCCC(=O)O)c(=O)[nH]c21,106%,106%,89%,104%,98.2%,103%,105%,98.6%,103%,106%,106%,99.5%,86.6%,106%,101%,93.5%,114%,109%,106%,
COc1ccc(C2CC(c3ccc4ccccc4c3)=NN2/C=C2\SC(=S)N(NC(=O)Cc3ccccc3Nc3c(Cl)cccc3Cl)C2=O)cc1 (stereo unspecified),19.4%,32.3%,-15.7% (active),32%,16.1%,19.6%,42.8%,37.1%,57%,38.8%,40.2%,31.7%,11.8%,48.7%,47.4%,31.5%,-0.474% (active),6.24% (active),13.9%,
COc1ccc(-n2nc(C)c3c(Nc4ccc(NC(=O)Nc5cccc(C(F)(F)F)c5)cc4)ncnc32)cc1,2.47% (active),1.63% (active),-7.61% (active),12%,-49.7% (active),-66.5% (active),3.5% (active),-81.9% (active),11.6%,-21.1% (active),10.1%,22.5%,-44.9% (active),10.7%,-10.2% (active),-18.9% (active),48.5%,18.2%,8.98% (active),
COc1ccc(CN2c3ccccc3Sc3ccccc32)c(C(F)(F)F)c1,37.3%,2.45% (active),7.8% (active),32.7%,20.6%,,,54.7%,,3.52% (active),49.9%,,45.6%,,48.7%,32.5%,4.16% (active),10.5%,24%,26.9
COc1ccc(S(=O)(=O)N2CCCCC2)cc1NC(=O)c1[nH]c(C)c2c1CCCCC2=O,5.16% (active),11%,5.25% (active),36.1%,23.4%,-24.4% (active),14.5%,-56.6% (active),48.1%,19.6%,33.9%,34.9%,9.67% (active),1.34% (active),19.8%,11.4%,-19.2% (active),42%,36.6%,
COc1ccc(NC2=C(Sc3nc(C)cc(C)n3)C(=O)N(Cc3ccccc3)C2=O)cc1Cl,73.8% [30 µM],60.1% [30 µM],84.4% [30 µM],95.4% [30 µM],86.9% [30 µM],57.9% [30 µM],71.5% [30 µM],93.2% [30 µM],103% [30 µM],96.5% [30 µM],84.5% [30 µM],91.8% [30 µM],84.2% [30 µM],111% [30 µM],103% [30 µM],95.7% [30 µM],80.4% [30 µM],54.6% [30 µM],45% [30 µM],
Cc1ccc(C2Oc3ccccc3C3CC(c4cccs4)=NN32)cc1 (stereo unspecified),100%,109%,81.7%,96%,92.5%,96.3%,96.2%,94.4%,103%,98.2%,80.9%,92.5%,65.3%,108%,98.7%,82.3%,107%,95.3%,97.5%,
COc1ccc2nc(NC(=O)CSc3nnc4n3S(=O)(=O)c3ccccc3N4c3ccccc3)sc2c1,93.7%,102%,77.5%,97.2%,94.9%,99.1%,82.6%,85.5%,109%,87.9%,94.4%,107%,-39.9% (active),103%,92.8%,-0.617% (active),121%,-19.7% (active),6.47% (active),
CCN(CC)S(=O)(=O)c1ccc(OC)c(NC(=O)c2[nH]c(C)c3c2CCCCC3=O)c1,18.9%,14.5%,9.16% (active),45.2%,43.6%,-21.8% (active),16.2%,9.93% (active),55.7%,55.3%,43.5%,42%,14.4%,13.5%,31.1%,15.1%,15.1%,55.7%,64.9%,
COc1ccccc1NS(=O)(=O)c1ccc2oc(SC(C)C)nc2c1,125%,96.3%,102%,93.7%,138%,49.9%,59.9%,146%,115%,66.4%,55.9%,89.3%,73.5%,102%,151%,71.2%,91.4%,65%,69.6%,
Cc1ccc(O)c(N2C(=NCc3ccco3)NS(=O)(=O)c3cnccc32)c1,112%,111%,106%,110%,100%,118%,96.7%,103%,107%,106%,101%,101%,91.2%,124%,106%,68.4%,109%,61.2%,87.9%,
